Most compounds without a hit are left out; they make up all but 1.2% or so of the library.
PfHsp40 rescue: compounds rescuing yeast from Plasmodium falciparum HSP40 toxicity. S. cerevisiae expressing PfHsp40, growth rescue, ATP luminescence. growth rescue, % at 12.5 µM. 0.68% of 340,000 active. AID 504582; in the data active = growth rescue above about 28%, passing the limit was not always enough; inconclusive = no clear call, values can overlap the other calls;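 note: yeast W303a lacking pdr1 and pdr3 grown in galactose medium; growth measured after three days at 30 °C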
TcdB inh: TcdB glycohydrolase inhibition | TcdB glycohydrolase enzymatic assay, plate reader | AID 652162 | 0.24% of 350,000 active | inhibition, % at 9.99 µM; in the data active = inhibition above about 10%
Y pestis TopoI: Y. pestis Topo-I inhibition via cleavage products | Y. pestis Topo-I cleavage product accumulation, plate reader | 0.064% of 360,000 active | activity, % at 10 µM | AID 504884; in the data active = activity above about 50%, passing the limit was not always enough; inconclusive = no clear call, values can overlap the other calls
FadD28 binding: blocks FadD28 binding to the bisubstrate probe; 0.22% of 360,000 active; fluorescence polarization; inhibition, % at 12.5 µM; in the data active = inhibition above about 8.5%, passing the limit was not always enough; inconclusive = no clear call, values can overlap the other calls
PrP UTR inh: inhibition of PrP 5' UTR reporter expression; 0.35% of 340,000 active; inhibition, % (no concentration beside the values); AID 488862; cell-based PrP 5' UTR mRNA reporter, plate reader; in the data active = inhibition above about 52%; note: 0 = median of the neutral control wells
Mtb BioA inh: BioA (M. tuberculosis) enzyme inhibition; purified M. tuberculosis BioA enzyme, plate reader; inhibition, % at 9.99 µM; 0.096% of 360,000 active; AID 602481; in the data active = inhibition above about 40%; inconclusive = no clear call, values can overlap the other calls
Active calls of the source: *; ? = inconclusive; / = no result given.

SMILES	PfHsp40 rescue	TcdB inh	Y pestis TopoI	FadD28 binding	PrP UTR inh	Mtb BioA inh
O=C(C[C@H]1C=C[C@@H](NC(=O)C2CCC2)[C@@H](CO)O1)Nc1nccs1	/	-1	/	/	/	-2
O=C(Nc1ccccc1SC(=O)c1ccccc1)c1ccccc1	/	2	16	-4	/	0
O=C(Cn1cnc2ccccc2c1=O)c1cccs1	41*	/	-1	-4	-15	0
O=C(N[C@H]1CC[C@@H](CC(=O)N2CCCCC2)O[C@H]1CO)c1ccc2c(c1)OCO2	/	-1	/	/	/	5
CCCCNC(=O)C1CCN(S(=O)(=O)c2c(C)noc2/C=C\c2ccc(OC)cc2)CC1	-1	85*	20	0	-7	-5
C[C@@H]1CCCCO[C@@H](CN(C)C(=O)CCC(F)(F)F)[C@@H](C)CN([C@H](C)CO)C(=O)c2cc(NC(=O)Nc3ccc4c(c3)OCO4)ccc2O1	/	2	/	/	/	-1
Cc1ccc(S(=O)(=O)N(C)C[C@H]2Oc3ccc(NS(=O)(=O)c4ccccc4)cc3CC(=O)N([C@H](C)CO)C[C@H]2C)cc1	/	-4	/	/	/	-1
Cc1cccc(N2CCN(CC(=O)N(C)Cc3ccccc3)CC2C)c1 (stereo not given)	44*	1	2	-1	-7	1
Oc1c(Br)c(Br)c(Br)c(Br)c1Br	31*	/	-6	41*	-5	3
COc1ccc(Cl)cc1NC(=O)Cn1c(NCCO)nc2ccccc21	-1	27*	-4	1	-11	1
COc1ccc(-c2cc(C(=O)NNC(=S)NC(=O)c3c(-c4ccccc4)noc3C)[nH]n2)cc1	287*	1	-3	2	-29	/
CCCn1c(=S)[nH]c2sc3c(c2c1=O)CCCC3	-1	1	-6	0	-3	-3
Cc1cccc(NC(=O)CSc2ccc(-c3ccccn3)nn2)c1C	200*	-3	-2	-3	-28	/
Cc1c(-c2cc(Br)ccc2O)nc2cc3c(cc2c1C)OCO3	-1	3	-4	29*	-13	-3
CCCCN(C)c1c(C)nc2ccc(C(=O)NCc3cccs3)cn12	/	18*	20	-4	/	0
CCOc1ccccc1CN1CCC(N2CCC(C(=O)NC3CC3)CC2)CC1	30*	1	-1	-3	-9	-1
COc1ccc(S(=O)(=O)N2CC[C@H]3[C@H](CO)Nc4ccc(-c5ccc(C#N)cc5)cc4[C@H]32)cc1	/	-6	/	/	/	/
O=C(O)c1cccnc1SCc1ccccc1Cl	0	11*	6	-3	-17	-1
Cc1noc(C)c1S(=O)(=O)N(C)C[C@H]1Oc2ccc(NC(=O)CCC(F)(F)F)cc2CC(=O)N([C@H](C)CO)C[C@@H]1C	/	0	/	/	/	-2
CCOC(=O)N(C)c1ccc(C(O)(C(=O)OC)C(F)(F)F)cc1 (stereo not given)	-1	/	-4	-1	-11	-3
COCC#Cc1ccc2c(c1)O[C@@H](CN(C)S(=O)(=O)c1ccc(C)cc1)[C@@H](C)CN([C@H](C)CO)S2(=O)=O	/	1	/	/	/	1
O=C(Nc1nnc(S(=O)(=O)Cc2ccc(F)cc2)s1)c1ccccc1F	45*	0	-5	-1	-12	-1
C[C@H](CO)N1C[C@H](C)[C@@H](CN(C)CC2CCCCC2)Oc2c(NC(=O)Nc3ccc(C(F)(F)F)cc3)cccc2C1=O	/	1	/	/	/	-4
N#Cc1ccc(-c2c(-c3ccccc3)ncc3cc(F)ccc23)cc1	124*	2	8	-3	-38	-1
COc1cc(/C=N/NC(=O)c2cccc([N+](=O)[O-])c2)ccc1O	-2	12*	-1	0	23	/
SMILES	PfHsp40 rescue	TcdB inh	Y pestis TopoI	FadD28 binding	PrP UTR inh	Mtb BioA inh
CC(C)CC(NC(=O)C1CCCN1C(=O)CNC(=O)OCc1ccccc1)C(=O)O (stereo not given)	0	2	-5	-1	13	0
COc1cccc(Nc2nc(-c3ccccc3)nc3ccccc23)c1	38*	-2	-33	-2	11	-2
CCCNC(=O)N1[C@@H]2CNC[C@H]1C2c1ccc(-c2ccc(C#N)cc2)cc1 (stereo not given in full)	/	0	/	/	/	/
COc1ccccc1NC(=O)N[C@@H]1C=C[C@@H](CC(=O)N2CCC(Cc3ccccc3)CC2)O[C@@H]1CO	/	-2	/	/	/	/
COc1cc(C(=O)NC(=S)NNC(=O)c2cnccn2)cc(OC)c1OC	132*	/	0	0	-21	-1
CN(C)Cc1cc(C(C)(C)C)cc(N2CCOCC2)c1O	0	-11	4	/	-6	1
Cc1nc(NC(=O)c2ccc(Cl)cc2)nc2cc3c(cc12)OCO3	-1	/	2	0	0	-2
O=C(NCc1cccs1)C1CCN(S(=O)(=O)N2CCCC2)CC1	33*	/	6	0	-14	-1
O=C(NC1CCC1)[C@H]1[C@H](CO)[C@H]2Cn3c(ccc(C4=CCCC4)c3=O)[C@@H]1N2CC1CC1	/	2	/	/	/	-2
O=S(=O)(Oc1ccccc1-c1ccccc1)c1ccccc1	1	12*	17	0	-17	-3
CCOC(=O)CSc1nc2c(c(=O)n1-c1ccc(OCC)cc1)SCC2	40*	1	-4	-4	-15	1
O=C(COc1ccc2ccccc2c1)NNC(=O)c1cnccn1	-1	/	-1	-1	-14	/
O=[N+]([O-])c1ccc(NN=Cc2ccc(O)cc2O)nc1	-2	-3	-10	/	-28	0
C[C@H](CO)N1C[C@H](C)[C@H](CN(C)Cc2ccc(-c3ccccc3)cc2)OCc2cnnn2CCCC1=O	/	0	/	/	/	4
O=C1c2ccccc2C(O)(c2ccccc2)N1c1ccc([N+](=O)[O-])cc1Cl (stereo not given)	205*	-1	-2	2	-14	3
CNC(=O)C[C@H]1CC[C@@H]2[C@H](COc3ccc(NC(=O)c4cccc(F)c4)cc3C(=O)N2C)O1	/	1	/	/	/	38
O=c1oc2ccccc2c(O)c1/C=C1\C=Nc2ccccc21	110*	/	-17	-3	-20	-1
Cc1ccc(Cl)cc1NC(=O)CSc1sc2c(O)cc(=O)[nH]c2c1C#N	47*	1	-1	1	-17	-2
Cc1ccc(N/C(N)=N/c2nc(C)cc(C)n2)cc1	6	/	0	-4	-13	-1
O=C(CSc1ccc(-c2ccco2)nn1)NCc1ccc(Cl)cc1	-1	/	11	-4	-11	1
COCc1cn(CC[C@H]2CC[C@@H](NC(=O)Nc3ccc4c(c3)OCO4)[C@@H](CO)O2)nn1	/	0	/	/	/	-2
CN1CCN(C(CNC(=O)c2ccc(Br)o2)c2ccc(F)cc2)CC1 (stereo not given)	-1	12*	-1	-3	-6	0
Cc1nn(C)cc1NC(=O)C[C@H]1CC[C@H]2[C@H](COc3ccc(NC(=O)C(C)C)cc3C(=O)N2C)O1	/	/	/	/	/	-5
Cc1noc(C)c1S(=O)(=O)N(C)C[C@@H]1OCCCC[C@@H](C)Oc2ccc(NC(=O)Nc3ccc(C(F)(F)F)cc3)cc2C(=O)N([C@H](C)CO)C[C@H]1C	/	0	/	/	/	3

Screens: PubChem, Broad Institute
